According to the supplement of paper PMC9262897, “Low-cost anti-mycobacterial drug discovery using engineered E. coli” (Nature Communications, 2022):
Structures can show the parent of a compound that is named as a salt. ± gives the standard deviation of the averaged measurements.

What was measured:
Assay in all cases: growth (OD600 after 10 h); higher = more growth (less inhibition)
[1] = tested on: E. coli TESEC Alr+ wild-type control; conditions: compound 0.1 mM; raw OD600 reference: median of DMSO wells 0.241, cell-free background 0.041
Method: (§1)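 TESEC Mtb Alr E. coli, or the Alr+ wild-type control, in 384-well plates with Prestwick library compounds at 0.1 mM and 1% DMSO, across arabinose induction levels of 1E3 to 1E7 nM. Growth is read as OD600 after 10 h at 37 °C in triplicate biological replicates.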

[2] = tested on: E. coli TESEC Mtb Alr; conditions: compound 0.1 mM
Method: as §1

[3] = tested on: E. coli TESEC Mtb Asd; conditions: compound 0.1 mM
Method: (§2)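 TESEC E. coli strains in which the native enzyme is deleted and replaced by arabinose-inducible Mtb Asd, DapB, CysH or TrpD, each grown in its selective medium. Strains were screened against the Prestwick library at 0.1 mM and 1% DMSO in 384-well format at low and high arabinose induction. Growth is read as OD600 after 10 h in triplicate.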

[4] = tested on: E. coli TESEC Mtb DapB; conditions: compound 0.1 mM
Method: as §2

[5] = tested on: E. coli TESEC Alr+ wild-type control; conditions: compound 0.1 mM; raw OD600 reference: median of DMSO wells 0.49, cell-free background 0.052
Method: (§3)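 TESEC Mtb Alr E. coli (ΔaraC ΔtolC ΔentC Δalr ΔdadX, arabinose-inducible Mtb Alr) or the Alr+ wild-type control strain, grown in defined M9-fructose medium without D-alanine in 96-well plates with Prestwick library compounds at 0.1 mM and 1% DMSO. Low Alr induction is 0.1 µM arabinose and high induction is 10 mM arabinose.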

[6] = tested on: E. coli TESEC Mtb Alr; conditions: compound 0.1 mM; remark: listed apart in the source
Method: as §3

[7] = arabinose 1000 nM, raw OD600 reference: median of DMSO wells 0.294, cell-free background 0.041
[8] = arabinose 10000 nM, raw OD600 reference: median of DMSO wells 0.264, cell-free background 0.041
[9] = arabinose 100000 nM, raw OD600 reference: median of DMSO wells 0.201, cell-free background 0.041
[10] = arabinose 1000000 nM, raw OD600 reference: median of DMSO wells 0.193, cell-free background 0.041
[11] = arabinose 10000000 nM, raw OD600 reference: median of DMSO wells 0.146, cell-free background 0.041
[12] = arabinose induction (level): High, raw OD600 reference: median of DMSO wells 0.331, cell-free background 0.041
[13] = arabinose induction (level): Low, raw OD600 reference: median of DMSO wells 0.417, cell-free background 0.041
[14] = arabinose induction (level): High, raw OD600 reference: median of DMSO wells […], cell-free background 0.041
[15] = arabinose induction (level): Low, raw OD600 reference: median of DMSO wells 0.227, cell-free background 0.041
[16] = arabinose 100 nM, raw OD600 reference: median of DMSO wells 0.413, cell-free background 0.052
[17] = arabinose 10000000 nM, raw OD600 reference: median of DMSO wells […], cell-free background 0.052

SMILES	growth [1]	growth [2, 7]	growth [2, 8]	growth [2, 9]	growth [2, 10]	growth [2, 11]	growth [3, 12]	growth [3, 13]	growth [4, 14]	growth [4, 15]	growth [5]	growth [6, 16]	growth [6, 17]
CC(=O)N[C@@H](CC(=O)N[C@@H](CCC(=O)O)C(=O)O)C(=O)O [Spaglumic acid]	0.237 ± 0.0082	0.289 ± 0.013	0.284 ± 0.015	0.197 ± 0.0095	0.198 ± 0.0026	0.143 ± 0.0028	0.227 ± 0.021	0.426 ± 0.026	0.211 ± 0.021	0.216 ± 0.027	0.522 ± 0.037	0.434 ± 0.0089	0.327 ± 0.0062
CCn1cc(C(=O)O)c(=O)c2cnc(N3CCNCC3)nc21 [Pipemidic acid]	0.116 ± 0.0069	0.0801 ± 0.033	0.063 ± 0.0022	0.117 ± 0.0072	0.0845 ± 0.028	0.147 ± 0.0057	0.157 ± 0.019	0.149 ± 0.014	0.188 ± 0.0053	0.168 ± 0.0065	0.158 ± 0.008	0.156 ± 0.021	0.082 ± 0.0092
CC(=O)Nc1c(I)c(C(=O)N[C@H]2C(O)O[C@H](CO)[C@@H](O)[C@@H]2O)c(I)c(N(C)C(C)=O)c1I (some centres undefined) [Metrizamide]	0.246 ± 0.014	0.307 ± 0.014	0.273 ± 0.0038	0.238 ± 0.034	0.188 ± 0.0051	0.16 ± 0.0066	0.247 ± 0.017	0.352 ± 0.0067	0.218 ± 0.025	0.212 ± 0.013	0.61 ± 0.014	0.403 ± 0.012	0.334 ± 0.011
COc1ccc(-c2cc(=O)c3c(O)cc(O[C@@H]4O[C@H](CO[C@@H]5O[C@@H](C)[C@H](O)[C@@H](O)[C@H]5O)[C@@H](O)[C@H](O)[C@H]4O)cc3o2)cc1O [Diosmin]	0.296 ± 0.0078	0.334 ± 0.01	0.277 ± 0.0034	0.248 ± 0.011	0.192 ± 0.013	0.1645 ± 0.00064	0.421 ± 0.085	0.358 ± 0.04	0.225 ± 0.016	0.243 ± 0.017	0.578 ± 0.14	0.437 ± 0.026	0.426 ± 0.065
CCOC(=O)C1=C(C)NC(C)=C(C(=O)OCC)C1c1ccccc1/C=C/C(=O)OC(C)(C)C [Lacidipine]	0.2596 ± 0.0023	0.308 ± 0.013	0.247 ± 0.0068	0.201 ± 0.017	0.119 ± 0.0029	0.156 ± 0.0078	0.299 ± 0.12	0.346 ± 0.043	0.157 ± 0.0032	0.182 ± 0.0034	0.521 ± 0.056	0.429 ± 0.017	0.322 ± 0.023
Nc1nc(F)nc2c1ncn2[C@@H]1O[C@H](CO)[C@@H](O)[C@@H]1O [Fludarabine]	0.207 ± 0.0038	0.216 ± 0.0082	0.241 ± 0.0025	0.168 ± 0.011	0.185 ± 0.0037	0.133 ± 0.0056	0.272 ± 0.031	0.222 ± 0.035	0.168 ± 0.014	0.194 ± 0.028	0.626 ± 0.044	0.411 ± 0.0067	0.31 ± 0.004
CN(C)CCC=C1c2ccccc2CCc2ccccc21 [Amitryptiline hydrochloride]	0.1735 ± 0.0011	0.218 ± 0.0042	0.247 ± 0.0093	0.195 ± 0.012	0.08457 ± 0.00076	0.152 ± 0.0021	0.146 ± 0.0079	0.273 ± 0.011	0.195 ± 0.019	0.232 ± 0.047	0.476 ± 0.0078	0.403 ± 0.015	0.182 ± 0.031
CCCCCCC[N+](CC)(CC)CCCCc1ccc(Cl)cc1 [Clofilium tosylate]	0.03993 ± 0.00025	0.03923 ± 5.8e-05	0.039 ± 0.00017	0.03977 ± 0.00021	0.03863 ± 0.00025	0.0398 ± 0.00026	0.0468 ± 0.00026	0.0474 ± 0.00051	0.0462 ± 0.00046	0.0478 ± 0.0034	0.0487 ± 0.00091	0.0551 ± 0.0018	0.05213 ± 0.0004
